PubChem BioAssay (NCI)
Several values for one entry are separate records, joined by “and”; a condition that tells them apart may be missing. Equal values may be shown once. The panel holds about 83,000 compounds, 20% with a hit somewhere; the sample as a whole holds those more often.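 Growth was measured after 48 h exposure to one concentration of compound in 96-well plates. Values under 10 count as active.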 Activity calls are given as the source filed them.

Tests used:
Experiment in all cases: NCI-60 one-dose screen, 48 h (100 = growth as untreated, 0 = no growth, -100 = all killed)
Details in all cases: 10 µM unless noted
HCT-15 colon = tested on: HCT-15 colon
HT29 colon = tested on: HT29 colon
SNB-75 CNS = tested on: SNB-75 CNS
SNB-19 CNS = tested on: SNB-19 CNS
U251 CNS = tested on: U251 CNS
PC-3 prostate = tested on: PC-3 prostate
SK-MEL-5 melanoma = tested on: SK-MEL-5 melanoma
UACC-62 melanoma = tested on: UACC-62 melanoma
LOX IMVI melanoma = tested on: LOX IMVI melanoma
SK-MEL-28 melanoma = tested on: SK-MEL-28 melanoma
SK-MEL-2 melanoma = tested on: SK-MEL-2 melanoma
SN12C renal = tested on: SN12C renal
UO-31 renal = tested on: UO-31 renal
TK-10 renal = tested on: TK-10 renal
ACHN renal = tested on: ACHN renal
CAKI-1 renal = tested on: CAKI-1 renal
A498 renal = tested on: A498 renal
CCRF-CEM leukemia = tested on: CCRF-CEM leukemia
MOLT-4 leukemia = tested on: MOLT-4 leukemia
EKVX NSCLC = tested on: EKVX NSCLC

SMILES | growth (HCT-15 colon) | growth (HT29 colon) | growth (SNB-75 CNS) | growth (SNB-19 CNS) | growth (U251 CNS) | growth (PC-3 prostate) | growth (SK-MEL-5 melanoma) | growth (UACC-62 melanoma) | growth (LOX IMVI melanoma) | growth (SK-MEL-28 melanoma) | growth (SK-MEL-2 melanoma) | growth (SN12C renal) | growth (UO-31 renal) | growth (TK-10 renal) | growth (ACHN renal) | growth (CAKI-1 renal) | growth (A498 renal) | growth (CCRF-CEM leukemia) | growth (MOLT-4 leukemia) | growth (EKVX NSCLC)
O=C(c1ccc(Cl)cc1)C1[C@H](c2ccccc2Cl)[C@@H](c2ccccc2)NC12C(=O)Nc1ccccc12 (stereo partly specified) | -25.8% (active) | -71.7% (active) | -4.03% (active) | 7.09% (active) | -26.4% (active) | -3.66% (active) | -97.1% (active) | -73.3% (active) | -97.9% (active) | -57.3% (active) | -85.3% (active) | -89.1% (active) | 3.34% (active) | 12.1% (inactive) | 1.1% (active) | 3.65% (active) | -29% (active) | 4.66% (active) | -32.1% (active) | –
CCOC(=O)/C(F)=C/C1CC1C(c1ccccc1)c1ccccc1 (stereo unspecified) | 67% (inactive) | 80.6% (inactive) | 90.4% (inactive) | 95.9% (inactive) | 109% (inactive) | 78.8% (inactive) | 88.9% (inactive) | 65.1% (inactive) | 84.9% (inactive) | 103% (inactive) | 86.3% (inactive) | 98.8% (inactive) | 70.2% (inactive) | 101% (inactive) | 98.9% (inactive) | 65.6% (inactive) | 87.9% (inactive) | 85.4% (inactive) | 76.8% (inactive) | –
Fc1ccc(Nc2nnc(-c3c[nH]c4ccccc34)o2)cc1 | 66.7% (inactive) | 102% (inactive) | 88.9% (inactive) | 85% (inactive) | 84.8% (inactive) | 70.8% (inactive) | 91.4% (inactive) | 77.8% (inactive) | 72.2% (inactive) | 106% (inactive) | 96.7% (inactive) | 56.2% (inactive) | 44.4% (inactive) | 123% (inactive) | 77.5% (inactive) | 67.8% (inactive) | 133% (inactive) | 16.3% (inactive) | – | –
O=C(CSc1nc2c(c(=O)[nH]1)CCCC2)Nc1ccccc1C(=O)O | 98.3% (inactive) | 105% (inactive) | 125% (inactive) | 99.7% (inactive) | 103% (inactive) | 106% (inactive) | 99.3% (inactive) | 96.1% (inactive) | 101% (inactive) | 112% (inactive) | 98.9% (inactive) | 93.3% (inactive) | 82.3% (inactive) | 106% (inactive) | 106% (inactive) | – | – | 101% (inactive) | 99.3% (inactive) | 99.2% (inactive)
CC(C)(C)c1ccc(OCc2nc3ccccc3n2-c2cccc(N)c2)cc1 | 39.3% (inactive) and 103% (inactive) | 30.8% (inactive) and 110% (inactive) | 56.9% (inactive) and 120% (inactive) | 75.3% (inactive) and 100% (inactive) | 59.3% (inactive) and 105% (inactive) | 35.2% (inactive) and 99.9% (inactive) | 5.56% (active) and 98.9% (inactive) | 55.3% (inactive) and 98.3% (inactive) | 54.7% (inactive) and 97.9% (inactive) | 79.4% (inactive) and 121% (inactive) | 62.8% (inactive) and 109% (inactive) | 79.2% (inactive) and 106% (inactive) | 43.4% (inactive) and 83.6% (inactive) | 93.3% (inactive) and 111% (inactive) | 70.2% (inactive) and 112% (inactive) | 44.4% (inactive) and 95.6% (inactive) | 142% (inactive) and 126% (inactive) | 46% (inactive) and 96.1% (inactive) | 25.4% (inactive) and 90.9% (inactive) | –
CNS(=O)(=O)N1CCc2c(Br)c3c(c(OC)c2C1CCc1ccccc1)OCO3 (stereo unspecified) | 2.11% (active) | -25.4% (active) | -38.4% (active) | 4.35% (active) | -63.6% (active) | 4.03% (active) | -100% (active) | -78.7% (active) | -95.1% (active) | -77.9% (active) | -66.2% (active) | -88.8% (active) | -20.1% (active) | -0.435% (active) | 0.33% (active) | – | -69.5% (active) | 12.4% (inactive) | 1.16% (active) | -6.87% (active)
Cc1ccc(O)cc1Nc1nc(SCCN2CCOCC2)nc2c1cnn2CC(Cl)c1ccc(Br)cc1 (stereo unspecified) | 0.154% (active) | -30.2% (active) | 4.06% (active) | 20.6% (inactive) | 15.4% (inactive) | 17% (inactive) | -0.938% (active) | 15.6% (inactive) | -88.4% (active) | 17.1% (inactive) | -35.9% (active) | 20% (inactive) | 6.07% (active) | 17.8% (inactive) | 1.87% (active) | -31.5% (active) | 29.3% (inactive) | 5.71% (active) | -24.6% (active) | –
Nc1nn2c(-c3cc4ccccc4oc3=O)ccnc2c1N=Nc1ccccc1 | 82.5% (inactive) | 124% (inactive) | 40% (inactive) | 4.86% (active) | 6.17% (active) | 82.5% (inactive) | 67.6% (inactive) | 92.7% (inactive) | 34% (inactive) | 90.2% (inactive) | 97.4% (inactive) | 48.6% (inactive) | 63.2% (inactive) | 103% (inactive) | 54.9% (inactive) | – | 111% (inactive) | 101% (inactive) | 113% (inactive) | –
CCC(=O)c1c2c(c3ccc4c5ccccc5ccc4n13)C(=O)c1ccccc1C2=O | 66.8% (inactive) | 94.2% (inactive) | 113% (inactive) | 66.7% (inactive) | 90.4% (inactive) | 77.1% (inactive) | -23.6% (active) | 54.9% (inactive) | 50.1% (inactive) | 76.4% (inactive) | 89.2% (inactive) | 85.6% (inactive) | 59.8% (inactive) | 122% (inactive) | 83.3% (inactive) | 84% (inactive) | 215% (inactive) | 100% (inactive) | 89.6% (inactive) | –
CC(=O)c1ccc2c(N)c(C(=O)Nc3ccc(C(F)(F)F)cc3)sc2n1 | 40.7% (inactive) | 82.2% (inactive) | 84.7% (inactive) | 67.9% (inactive) | 72.6% (inactive) | 70.2% (inactive) | -5% (active) | 59.7% (inactive) | 37.8% (inactive) | 87.2% (inactive) | 67.7% (inactive) | 73% (inactive) | 73.8% (inactive) | 67% (inactive) | 66.2% (inactive) | – | 126% (inactive) | 60.9% (inactive) | 32.7% (inactive) | 40.7% (inactive)
O=C1/C(=C/c2cnc(-c3ccccc3)s2)SC(=S)N1Cc1ccc2c(c1)OCO2 | 81.2% (inactive) | 111% (inactive) | -30.1% (active) | 16.7% (inactive) | 42% (inactive) | 97.9% (inactive) | 96.9% (inactive) | 61.5% (inactive) | 66.6% (inactive) | 103% (inactive) | 72.7% (inactive) | 72.9% (inactive) | 86.5% (inactive) | 78.4% (inactive) | 42.1% (inactive) | – | 45.2% (inactive) | 87.2% (inactive) | 99.2% (inactive) | 79.3% (inactive)
C[C@@H]1CN(c2ccc3ncc(C#Cc4cncc(C(=O)Nc5ccc(CN6CCN(C)CC6)c(C(F)(F)F)c5)c4)n3n2)C[C@@H](C)O1 | -91% (active) | -60.5% (active) | -95.9% (active) | -99.8% (active) | -68.8% (active) | -54.9% (active) | -99.6% (active) | -65.6% (active) | -96.8% (active) | -58.4% (active) | -88.4% (active) | -66.5% (active) | -99.3% (active) | -98% (active) | -95.3% (active) | -95.3% (active) | -99% (active) | -36% (active) | 4.86% (active) | –
C=CCn1c(O)c(N=Nc2nc(-c3cc4ccccc4oc3=O)cs2)c2ccccc21 | 98.4% (inactive) | 17.2% (inactive) | -25% (active) | 38.7% (inactive) | 13.3% (inactive) | 56.4% (inactive) | 33.3% (inactive) | 52.6% (inactive) | 70.1% (inactive) | 49.8% (inactive) | 64.4% (inactive) | 90.7% (inactive) | 101% (inactive) | 90.9% (inactive) | 78.4% (inactive) | – | 137% (inactive) | 35.8% (inactive) | 98.3% (inactive) | 55.7% (inactive)
O=S(=O)(c1nc(-c2ccc(Br)cc2)oc1-c1ccc(Cl)cc1)N1CCCC(O)C1 (stereo unspecified) | 42.6% (inactive) | 11.2% (inactive) | 94.6% (inactive) | 62% (inactive) | 64.8% (inactive) | 28.2% (inactive) | 82.6% (inactive) | 53.8% (inactive) | 4.05% (active) | 79.4% (inactive) | 65.2% (inactive) | -59.5% (active) | 37.4% (inactive) | 102% (inactive) | 53.8% (inactive) | 71.1% (inactive) | 83.3% (inactive) | 48.1% (inactive) | 6.98% (active) | –
COc1ccc2[nH]c(=O)cc(-n3ncc(C(=O)/C=C/c4cc(OC)c(OC)c(OC)c4)c3C)c2c1 | -27.1% (active) | -27.4% (active) | 32.2% (inactive) | 19.8% (inactive) | -67.4% (active) | 7.18% (active) | -93.9% (active) | -69.5% (active) | -85.6% (active) | -77.1% (active) | -28.3% (active) | 7.21% (active) | -36.2% (active) | 40.9% (inactive) | -14.9% (active) | – | 0.493% (active) | -20.4% (active) | -7.45% (active) | 11% (inactive)
Nc1nnc(CS(=O)(=O)c2ccccc2)s1 | 99.9% (inactive) | 94.6% (inactive) | 102% (inactive) | 103% (inactive) | 95.6% (inactive) | 93% (inactive) | 131% (inactive) | 91% (inactive) | 84.6% (inactive) | 112% (inactive) | 113% (inactive) | 106% (inactive) | 77.1% (inactive) | 98.7% (inactive) | 104% (inactive) | 88.8% (inactive) | 137% (inactive) | 102% (inactive) | 103% (inactive) | –
